# An excerpt weighted towards active compounds, which were near 19% of everything screened.
# Giardia kill: Small Molecules that selectively kill Giardia lamblia: qHTS. Giardia lamblia trophozoite viability. AID 540267, 2011. activity change, % at 7.66 µM, hits read low. hit rate 0.15% among 340,000; in the data active = activity change below about -80%; inconclusive = between about -30% and that limit;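 also: parasites exposed to compound for two days anaerobically before the ATP read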
#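 Giardia trophozoites, 100 cells per well, were exposed to compounds for 48 hrs at 37 deg C under anaerobic conditions; viability was then read as ATP content by bioluminescence after 15-30 min at room temperature.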
# IL-1B inflam inh: qHTS for Inhibitors of Inflammasome Signaling: IL-1-beta AlphaLISA Primary Screen. hit rate 4.7% among 360,000. AID 743279, 2014. activity change, % at 57.5 µM. THP-1 LPS/ATP IL-1B secretion, AlphaLISA, 16 h; stronger effect = lower value; in the data active = activity change below about -50%; inconclusive = mostly about -30% to -49%
#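 Secreted IL-1B measured by AlphaLISA bead assay after 16 h compound exposure of THP-1 cells; compounds (final up to 57.5 uM) added 1 h before LPS (250 ng/mL) and ATP (1.25 mM) stimulation; lower signal means less secretion.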
# TDP1 cell CPT: qHTS for Inhibitors of human tyrosyl-DNA phosphodiesterase 1 (TDP1): qHTS in cells in presence of CPT; chicken DT40 Tdp1-/-;hTDP1 cells + 20 nM CPT, ATP luminescence, 48 h; Potency, µM (series often up to 46.2 µM), for the others: at the highest dose activity change, negative = growth inhibition, most hits filed as inhibitors; hit rate 12% among 420,000; also: potency is read from the fitted curve at half-maximal effect; nearly all actives have a fitted effect of over 55% in size
#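 Chicken DT40 Tdp1-/- cells complemented with human TDP1, 400 cells/well, exposed to compounds plus 20 nM camptothecin for at least 48 h at 37 C; viability read as ATP content by CellTiter-Glo luminescence.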
# ELG1 DNA repair: qHTS screen for small molecules that inhibit ELG1-dependent DNA repair in human embryonic kidney (HEK293T) cells expressing luciferase-tagged ELG1. HEK293T ELG1-luciferase reporter, luminescence, 16 h; DNA damage induced by 5-fluorouridine. Potency, µM (highest dose often 46.1 µM), without a hit: top-dose activity change, negative = inhibition, usual class: inhibitors. hit rate 2.3% among 330,000; also: potency is read from the fitted curve at half-maximal effect; nearly all actives have a fitted effect of over 55% in size
#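 5-Fluorouridine DNA damage + compound/DMSO, 2,000 cells/well, 16 h, 37 °C/5% CO2. ONE-Glo, 30 min RT, luminescence. Readout = decrease in reporter signal.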
# TDP1 cell noCPT: qHTS for Inhibitors of human tyrosyl-DNA phosphodiesterase 1 (TDP1): qHTS in cells in absence of CPT. Potency, µM (titrated, usually from 46.2 µM), for inactives: at the highest dose activity change, negative = growth inhibition, usual class: inhibitors. hit rate 15% among 420,000. AID 686978, 2013. DT40 Tdp1-/- hTDP1 cells, no CPT, ATP luminescence, 48 h; also: potency is read from the fitted curve at half-maximal effect; nearly all actives have a fitted effect of over 55% in size
#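 Growth of hTDP1-complemented DT40 Tdp1-knockout cells is measured by ATP luminescence after at least 48 hr compound exposure at 37 °C, with DMSO substituting for the 20 nM CPT used in the parallel screen.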
# TDP1 inh: qHTS Assay for Inhibitors of Tyrosyl-DNA Phosphodiesterase (TDP1) | AID 485290, 2010 | hit rate 0.28% among 350,000 | recombinant TDP1, AlphaScreen DNA substrate cleavage | Potency, µM (series often up to 130 µM), for the others: at the highest dose activity change, negative = inhibition, hits mostly inhibitors; also: potency is read from the fitted curve at half-maximal effect; nearly all actives have a fitted effect of over 40% in size
# Target sequence (Q9NUW8 whole entry, looked up): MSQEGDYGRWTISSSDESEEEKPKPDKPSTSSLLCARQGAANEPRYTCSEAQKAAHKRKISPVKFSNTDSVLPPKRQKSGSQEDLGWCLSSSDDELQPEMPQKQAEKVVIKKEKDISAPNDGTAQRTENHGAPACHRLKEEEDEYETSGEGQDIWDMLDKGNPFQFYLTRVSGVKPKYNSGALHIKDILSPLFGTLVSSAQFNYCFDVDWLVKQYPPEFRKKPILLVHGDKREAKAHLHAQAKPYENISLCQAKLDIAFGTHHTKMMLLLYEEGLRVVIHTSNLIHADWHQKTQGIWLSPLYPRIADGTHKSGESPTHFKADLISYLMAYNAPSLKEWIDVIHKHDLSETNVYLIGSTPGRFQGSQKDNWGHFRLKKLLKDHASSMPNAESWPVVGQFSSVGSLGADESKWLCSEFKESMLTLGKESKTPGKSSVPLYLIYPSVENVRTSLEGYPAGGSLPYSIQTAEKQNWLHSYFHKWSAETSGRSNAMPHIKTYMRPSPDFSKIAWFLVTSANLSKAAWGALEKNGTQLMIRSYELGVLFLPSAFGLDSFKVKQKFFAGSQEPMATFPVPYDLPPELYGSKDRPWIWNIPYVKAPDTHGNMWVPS
#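 Steps: enzyme plus compound, 15 min RT; add biotin/phosphotyrosine-FITC oligonucleotide (15 nM final), react 5 min; add donor/acceptor beads (10 ug/ml final), 10 min; read AlphaScreen. Tdp1 at 1 nM final.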
# Starred values were filed as active, the others as inactive; i = inactive; u = inconclusive; x = not tested or not shown; [ ] = another dose, or the depositor's remark. Unless noted, calls follow the shape of the dose curve; as a rule, active = well fitted curve in the direction sought with a large enough effect; inconclusive = small, poorly fitted or top-dose-only effect, or another doubt; inactive = no such curve, though single readings can be large; an effect the other way counts as inactive or inconclusive. % is scaled to controls: 0 for no effect and ±100 for the full control effect.
SMILES,Giardia kill,IL-1B inflam inh,TDP1 cell CPT,ELG1 DNA repair,TDP1 cell noCPT,TDP1 inh
O=C(O)CNC(=O)C1CCCN1C(=O)CNC(=O)OCc1ccccc1 (stereo not given),-16,-3,18%,15%,2%,x
C[C@@H]1CN(Cc2ccc3c(c2)CN(C(=O)c2ccc(Oc4ccccc4)o2)CCO3)C[C@H](C)O1,x,x,-14%[9.04 µM],x,12µM*,x
CCC(=O)Nc1ccc(Nc2nc(C)c([N+](=O)[O-])c(Nc3ccc(NC(=O)CC)cc3)n2)cc1,12,6,8.2µM*,12µM*,6.5µM*,2%
COc1ccc(-c2nc(Cn3c(SCc4ccccc4F)nc4cccnc43)c(C)o2)cc1,x,x,u,x,u,9%
Cc1[nH]c2ccccc2c1/C=C(\C#N)C(=O)NC1CC1,20,-26,-18%,u,-4%,6%[56.1 µM]
CC(C)Cn1c(N)c(C(=O)COC(=O)c2cccnc2Cl)c(=O)n(C)c1=O,14,21,u,-17%,10µM*,5%
Clc1cccc[n+]1CCc1ccccc1,x,x,-28%,x,7%,x
O=C(C=Cc1ccccc1F)c1ccccc1,x,-65*,u,x,u,x
Cc1cc(NC(=O)CSCC(=O)N(C)Cc2ccc(Cl)cc2Cl)no1,-1,5,-23%,0%,u,x
CC(CN(C)C)CN1c2ccccc2Sc2ccccc21 (stereo not given),-2,u,u,2%,18µM*,12%
Cc1c(C(=O)N/N=C/c2cccs2)nnn1-c1nonc1N,-10,7,11%,19%,-3%,4%
CN(C)/C=N/C(=S)Nc1ccc(Cl)cc1,2,-13,-12%,u,u,3%
COc1ccc(N2CCN(C(=O)COc3ccc(S(=O)(=O)N4CCOCC4)cc3C)CC2)cc1,1,-2,u,-2%,23µM*,9%
COc1ccc(OC2C(=O)N(c3ccc(C)c(C)c3)C2c2ccc(OC)c(OC)c2)cc1 (stereo not given),4,-7,u,u,15µM*,2%
CC(=O)N1CCN(C(=O)CSc2nnc(C)n2-c2ccccc2)CC1,-15,-7,-8%,12%,-2%,x
O=C(Cn1cc(S(=O)(=O)Cc2ccccc2)c2ccccc21)Nc1ccccc1,14,8,-19%,0%,-29%,6%
CCN1C[C@@H]2[C@@H]3C(=O)N(Cc4ccccc4)C(=O)[C@@H]3[C@](Cc3ccccc3)(C(=O)OC)N2C1=NC,14,-1,3%,16%,-12%,x
CCc1ccc(OCCNC(=O)c2ccccc2SCc2ccccc2)cc1,-8,-10,u,-7%,21µM*,-3%
O=C(CCCCCn1nnc2ccccc2c1=O)Nc1ccccc1F,22,59,6%,-5%,-19%,x
N#CCCN(CCC#N)S(=O)(=O)c1ccc(C(=O)Nc2nnc(C3=COCCO3)o2)cc1,-25,10,0%,3%,7%,2%
Oc1c(CN2CCOCC2)cc(CN2CCOCC2)c(O)c1O,5,14,18µM*,x,u,x
C=CCn1c(SCC#N)nc2ccc(Cl)cc2c1=O,-3,x,-6%,x,-21%,0%
CC(C)Cn1c(N)c(C(=O)COC(=O)c2ccccc2C(=O)c2ccccc2)c(=O)n(C)c1=O,0,11,16µM*,16µM*,9.2µM*,4%
CCN(CC)c1ccc(C2NC(=O)c3ccccc3N2)cc1 (stereo not given),-86*,39,7.3µM*,x,13µM*,x
Cc1cccc(C)c1-n1nnnc1C1c2ccccc2C(=O)N1CCOc1ccccc1 (stereo not given),x,-5,-7%,x,u,x
SMILES,Giardia kill,IL-1B inflam inh,TDP1 cell CPT,ELG1 DNA repair,TDP1 cell noCPT,TDP1 inh
CCC(=O)N1c2ccccc2CC1C(=O)NCc1ccc(CC)cc1 (stereo not given),x,x,-21%,x,-26%,6%
CC(Oc1ccc(Cl)cc1Cl)C(=O)Nc1ccc(N2CCN(C)CC2)cc1 (stereo not given),13,-27,u,-23%,18µM*,2%
CCCn1nc2cc(C(=O)NC3CCCc4ccccc43)ccc2c1OCC (stereo not given),11,0,-28%,-17%,u,-4%
COc1ccc(OC)c(S(=O)(=O)N2CCC(C(=O)Nc3cccc(C)c3)CC2)c1,-4,u,u,21µM*,u,0%
O=C1/C(=C/c2cccnc2)Oc2cc(OS(=O)(=O)c3ccc(F)cc3)ccc21,-4,-22,10µM*,-25%,u,8%
Fc1ccccc1N1CCN(C(c2ccnc3ccccc23)c2nnnn2-c2ccc3c(c2)OCCO3)CC1 (stereo not given),x,-7,u,x,21µM*,x
COc1ccc(-c2noc(-c3cccnc3N3CCN(c4ccc(OC)cc4)CC3)n2)cc1,x,x,15µM*,x,8.2µM*,6%
CN(CC1CCCO1)S(=O)(=O)c1ccc(C(=O)Nc2nc(-c3ccccn3)cs2)cc1 (stereo not given),9,140,1.5µM*,u,1.8µM*,8%
Cc1cccc(OCC(=O)Nc2ccc(S(=O)(=O)N(Cc3ccccc3)c3ccccc3)cc2)c1,x,x,10µM*,x,3.3µM*,-1%
CSCC[C@H](NC(=O)[C@H](CC(C)C)NC(=O)CNC(=O)[C@H](Cc1ccc(O)cc1)NC(=O)[C@H](Cc1ccccc1)NC(=O)[C@H](CCC(N)=O)NC(=O)[C@H](CCC(N)=O)NC(=O)[C@@H]1CCCN1C(=O)[C@H](CCCCN)NC(=O)[C@@H]1CCCN1C(=O)[C@@H](N)CCCN=C(N)N)C(N)=O,x,x,x,x,x,9%
COc1cc(C2CC(=O)Nc3c2c(=O)[nH]c2nc4ccccc4n32)ccc1O (stereo not given),x,x,x,x,x,2%
CN[C@@H]1CCc2[nH]c3ccc(C(N)=O)cc3c2C1,x,x,1%,x,2%,x
CCN(CC(=O)NCc1cccs1)C(=O)Cc1ccc(Cl)c(Cl)c1,-19,-13,u,0%,u,0%
Cc1cc(NC(=O)CN(C)CC(=O)Nc2ccc(Cl)cc2)no1,-21,19,u,5%,u,0%
CCN1CCN(c2ncnc3sc4c(c23)CCC(C)C4)CC1 (stereo not given),14,2,-10%,13%,-12%,x
Nc1cccc(CCc2nc3cc4ccccc4cc3[nH]2)c1,-7,u,3.3µM*,u,4.1µM*,3%

# High-throughput results: PubChem BioAssay, National Center for Advancing Translational Sciences (NCATS)
